# Data from the supplement of paper PMC4466140.
# How the values were obtained:
# Assay in all cases: SPOT peptide array binding signal intensity (averaged, normalized) (arbitrary units (background-subtracted, floor 0; scale differs between SH3 domains)); higher = stronger binding of the SH3 domain to the peptide
# [1] = molecular target: AgAbp1
# Procedure, shortened: (§1)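 To measure binding, SH3 domains from four yeast species were fused to GST, expressed in E. coli BL21(DE3) and purified on glutathione Sepharose. Each domain was incubated at 10 μg/ml overnight at 4°C on cellulose membranes with synthetic 15-mer peptides whose cysteines were replaced by serines. Anti-GST antibody, an HRP anti-mouse secondary and luminol were used for detection, and images were quantified with Genespotter. Reported binding signal is normalized, background-subtracted spot intensity averaged over replicates, in arbitrary units that differ between domains.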
# [2] = molecular target: AgBbc1
# Procedure, shortened: as §1
# [3] = molecular target: AgBem1-D1
# Procedure, shortened: as §1
# [4] = molecular target: AgBzz1-D1
# Procedure, shortened: as §1
# [5] = molecular target: AgBzz1-D2
# Procedure, shortened: as §1
# [6] = molecular target: AgCyk3
# Procedure, shortened: as §1
# [7] = molecular target: AgFus1
# Procedure, shortened: as §1
# [8] = molecular target: AgHof1
# Procedure, shortened: as §1
# [9] = molecular target: AgHse1
# Procedure, shortened: as §1
# [10] = molecular target: AgLsb1
# Procedure, shortened: as §1
# [11] = molecular target: AgLsb4
# Procedure, shortened: as §1
# [12] = molecular target: AgMyo5
# Procedure, shortened: as §1
# [13] = molecular target: AgNbp2
# Procedure, shortened: as §1
# [14] = molecular target: AgRvs167
# Procedure, shortened: as §1
# [15] = molecular target: AgSho1
# Procedure, shortened: as §1
# [16] = molecular target: AgSla1-D1-D2
# Procedure, shortened: as §1
# [17] = molecular target: AgSla1-D3
# Procedure, shortened: as §1
# [18] = molecular target: CaAbp1-D1
# Procedure, shortened: as §1
# [19] = molecular target: CaAbp1-D2
# Procedure, shortened: as §1
# [20] = molecular target: CaBbc1
# Procedure, shortened: as §1
# [21] = molecular target: CaBem1-D1
# Procedure, shortened: as §1
# [22] = molecular target: CaBzz1-D1
# Procedure, shortened: as §1
# [23] = molecular target: CaBzz1-D2
# Procedure, shortened: as §1
# [24] = molecular target: CaCyk3
# Procedure, shortened: as §1
# [25] = molecular target: CaFus1
# Procedure, shortened: as §1
# [26] = molecular target: CaHof1
# Procedure, shortened: as §1
# [27] = molecular target: CaHse1
# Procedure, shortened: as §1
# [28] = molecular target: CaLsb1
# Procedure, shortened: as §1
# [29] = molecular target: CaLsb4
# Procedure, shortened: as §1
# [30] = molecular target: CaMyo5
# Procedure, shortened: as §1
# [31] = molecular target: CaNbp2
# Procedure, shortened: as §1
# [32] = molecular target: CaRvs167
# Procedure, shortened: as §1
# [33] = molecular target: CaRvs167-3
# Procedure, shortened: as §1
# [34] = molecular target: CaSho1
# Procedure, shortened: as §1
# [35] = molecular target: CaSla1-D1-D2
# Procedure, shortened: as §1
# [36] = molecular target: CaSla1-D3
# Procedure, shortened: as §1
# [37] = molecular target: ScAbp1
# Procedure, shortened: as §1
# [38] = molecular target: ScBbc1
# Procedure, shortened: as §1
# [39] = molecular target: ScBem1-D1
# Procedure, shortened: as §1
# [40] = molecular target: ScBzz1-D1
# Procedure, shortened: as §1
# [41] = molecular target: ScBzz1-D2
# Procedure, shortened: as §1
# [42] = molecular target: ScCyk3
# Procedure, shortened: as §1
# [43] = molecular target: ScFus1
# Procedure, shortened: as §1
# [44] = molecular target: ScHof1
# Procedure, shortened: as §1
# [45] = molecular target: ScHse1
# Procedure, shortened: as §1
# [46] = molecular target: ScLsb1
# Procedure, shortened: as §1
# [47] = molecular target: ScLsb2
# Procedure, shortened: as §1
# [48] = molecular target: ScLsb3
# Procedure, shortened: as §1
# [49] = molecular target: ScLsb4
# Procedure, shortened: as §1
# [50] = molecular target: ScMyo3
# Procedure, shortened: as §1
# [51] = molecular target: ScMyo5
# Procedure, shortened: as §1
# [52] = molecular target: ScNbp2
# Procedure, shortened: as §1
# [53] = molecular target: ScPex13
# Procedure, shortened: as §1
# [54] = molecular target: ScRvs167
# Procedure, shortened: as §1
# [55] = molecular target: ScSho1
# Procedure, shortened: as §1
# [56] = molecular target: ScSla1-D1-D2
# Procedure, shortened: as §1
# [57] = molecular target: ScSla1-D3
# Procedure, shortened: as §1
# [58] = molecular target: SpAbp1-D1
# Procedure, shortened: as §1
# [59] = molecular target: SpBbc1
# Procedure, shortened: as §1
# [60] = molecular target: SpBzz1-D1
# Procedure, shortened: as §1
# [61] = molecular target: SpBzz1-D2
# Procedure, shortened: as §1
# [62] = molecular target: SpCyk3
# Procedure, shortened: as §1
# [63] = molecular target: SpHof1
# Procedure, shortened: as §1
# [64] = molecular target: SpHof1-2
# Procedure, shortened: as §1
# [65] = molecular target: SpHof1-3
# Procedure, shortened: as §1
# [66] = molecular target: SpHse1
# Procedure, shortened: as §1
# [67] = molecular target: SpLsb1
# Procedure, shortened: as §1
# [68] = molecular target: SpLsb4
# Procedure, shortened: as §1
# [69] = molecular target: SpMyo1
# Procedure, shortened: as §1
# [70] = molecular target: SpNbp2
# Procedure, shortened: as §1
# [71] = molecular target: SpPex13
# Procedure, shortened: as §1
# [72] = molecular target: SpRvs167
# Procedure, shortened: as §1
# [73] = molecular target: SpSla1-D1-D2
# Procedure, shortened: as §1
# [74] = molecular target: SpSla1-D3
# Procedure, shortened: as §1
binder,measurement,setting,value
NSMRPPLLIPAATTK,SPOT peptide array binding signal intensity,[1],0.5
same,SPOT peptide array binding signal intensity,[2],13.5
same,SPOT peptide array binding signal intensity,[3],450
same,SPOT peptide array binding signal intensity,[4],19
same,SPOT peptide array binding signal intensity,[5],16.5
same,SPOT peptide array binding signal intensity,[6],1
same,SPOT peptide array binding signal intensity,[7],384
same,SPOT peptide array binding signal intensity,[8],20.5
same,SPOT peptide array binding signal intensity,[9],210
same,SPOT peptide array binding signal intensity,[10],128
same,SPOT peptide array binding signal intensity,[11],12
same,SPOT peptide array binding signal intensity,[12],15
same,SPOT peptide array binding signal intensity,[13],114
same,SPOT peptide array binding signal intensity,[14],2.33
same,SPOT peptide array binding signal intensity,[15],390
same,SPOT peptide array binding signal intensity,[16],4
same,SPOT peptide array binding signal intensity,[17],1.75
same,SPOT peptide array binding signal intensity,[18],63.5
same,SPOT peptide array binding signal intensity,[19],121
same,SPOT peptide array binding signal intensity,[20],47.2
same,SPOT peptide array binding signal intensity,[21],378
same,SPOT peptide array binding signal intensity,[22],190
same,SPOT peptide array binding signal intensity,[23],111
same,SPOT peptide array binding signal intensity,[24],5.5
same,SPOT peptide array binding signal intensity,[25],1550
same,SPOT peptide array binding signal intensity,[26],0.5
same,SPOT peptide array binding signal intensity,[27],103
same,SPOT peptide array binding signal intensity,[28],13.2
same,SPOT peptide array binding signal intensity,[29],516
same,SPOT peptide array binding signal intensity,[30],133
same,SPOT peptide array binding signal intensity,[31],291
same,SPOT peptide array binding signal intensity,[32],83.8
same,SPOT peptide array binding signal intensity,[33],3.75
same,SPOT peptide array binding signal intensity,[34],1320
same,SPOT peptide array binding signal intensity,[35],244
same,SPOT peptide array binding signal intensity,[36],317
same,SPOT peptide array binding signal intensity,[37],4
same,SPOT peptide array binding signal intensity,[38],1.5
same,SPOT peptide array binding signal intensity,[39],≤ 0
same,SPOT peptide array binding signal intensity,[40],7.5
same,SPOT peptide array binding signal intensity,[41],19.5
same,SPOT peptide array binding signal intensity,[42],6
same,SPOT peptide array binding signal intensity,[43],508
same,SPOT peptide array binding signal intensity,[44],≤ 0
same,SPOT peptide array binding signal intensity,[45],160
same,SPOT peptide array binding signal intensity,[46],232
same,SPOT peptide array binding signal intensity,[47],1
same,SPOT peptide array binding signal intensity,[48],303
same,SPOT peptide array binding signal intensity,[49],208
same,SPOT peptide array binding signal intensity,[50],47.5
same,SPOT peptide array binding signal intensity,[51],8.5
same,SPOT peptide array binding signal intensity,[52],150
same,SPOT peptide array binding signal intensity,[53],222
same,SPOT peptide array binding signal intensity,[54],53.7
same,SPOT peptide array binding signal intensity,[55],562
same,SPOT peptide array binding signal intensity,[56],266
same,SPOT peptide array binding signal intensity,[57],430
same,SPOT peptide array binding signal intensity,[58],27
same,SPOT peptide array binding signal intensity,[59],2.75
same,SPOT peptide array binding signal intensity,[60],273
same,SPOT peptide array binding signal intensity,[61],53.8
same,SPOT peptide array binding signal intensity,[62],3
same,SPOT peptide array binding signal intensity,[63],36
same,SPOT peptide array binding signal intensity,[64],31.8
same,SPOT peptide array binding signal intensity,[65],41
same,SPOT peptide array binding signal intensity,[66],444
same,SPOT peptide array binding signal intensity,[67],34.2
same,SPOT peptide array binding signal intensity,[68],761
same,SPOT peptide array binding signal intensity,[69],56.2
same,SPOT peptide array binding signal intensity,[70],116
same,SPOT peptide array binding signal intensity,[71],37
same,SPOT peptide array binding signal intensity,[72],68.2
same,SPOT peptide array binding signal intensity,[73],≤ 0
same,SPOT peptide array binding signal intensity,[74],200
TTAPALPSLPPPPLL,SPOT peptide array binding signal intensity,[61],≤ 0
same,SPOT peptide array binding signal intensity,[62],1
same,SPOT peptide array binding signal intensity,[63],≤ 0
same,SPOT peptide array binding signal intensity,[64],39.8
same,SPOT peptide array binding signal intensity,[65],≤ 0
same,SPOT peptide array binding signal intensity,[66],≤ 0
same,SPOT peptide array binding signal intensity,[67],≤ 0
same,SPOT peptide array binding signal intensity,[68],≤ 0
same,SPOT peptide array binding signal intensity,[69],1940
same,SPOT peptide array binding signal intensity,[70],≤ 0
same,SPOT peptide array binding signal intensity,[71],11
same,SPOT peptide array binding signal intensity,[72],≤ 0
same,SPOT peptide array binding signal intensity,[73],4
same,SPOT peptide array binding signal intensity,[74],2
